# BCR signal inh – inhibitors of chronic active B-cell receptor signaling; ABC-DLBCL IkBa-CBG/CBR reporter, luminescence ratio, 4 h; actives 0.05% (n = 340,000); Potency, µM (top dose mostly 46.1 µM), inactives show at the highest dose activity change, negative = inhibition, hits mostly inhibitors; active = well fitted inhibition curve with a large enough effect in the signal ratio, with a control signal flat, not every such curve was filed as active; inconclusive = small, poorly fitted or top-dose-only effect, or effect the other way, or a change in a side signal; the % refers to the signal ratio;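 note: potency is the fitted concentration of half-maximal effect; plate controls were basal doxycycline-induced cells for no effect and cells given 10 µM MG132 for full effect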
#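 Cell line TMD8 (human ABC DLBCL), stably expressing tet-inducible CBG68-IkBa fusion and CBR; IMDM/0.5% FBS; cpd up to 46 uM; dox induction, 4 h, 37C/5% CO2; dual luminescence; green/red ratio; MG132 control.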
# SW480 rerep – induces DNA re-replication in SW480 colon adenocarcinoma cells. SW480 DNA re-replication, Hoechst DNA content imaging, 48 h. Potency, µM (series often up to 46.1 µM), without a hit: at the highest dose re-replication activation, usual class: activators. actives 1.8% (n = 340,000). AID 624297; note: potency is the fitted concentration of half-maximal effect; % of control where 0% means no effect; nearly all actives have a fitted effect of over 55% in size
#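 Readout is total intensity of Hoechst-stained nuclei, excited at 405 nm and collected at 500-530 nm. Compound treatment lasted 48 hr at 37 C in 5% CO2 before staining.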
# IL1B secr inh – inflammasome signaling inhibition, IL-1 beta readout; AID 743279; actives 4.7% (n = 360,000); THP-1 LPS/ATP IL-1B secretion, AlphaLISA, 16 h; active compounds read low; activity change, % at 57.5 µM; in the data active = activity change below about -50%; inconclusive = mostly about -30% to -49%; note: % is set by controls: 0 for no effect and ±100 for the full control effect
#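 Secreted IL-1B measured by AlphaLISA bead assay after 16 h compound exposure of THP-1 cells; compounds (final up to 57.5 uM) added 1 h before LPS (250 ng/mL) and ATP (1.25 mM) stimulation; lower signal means less secretion.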
# DT40 TDP1 CPT – DT40-hTDP1 cell growth loss with CPT. chicken DT40 Tdp1-/-;hTDP1 cells + 20 nM CPT, ATP luminescence, 48 h. Potency, µM (top dose mostly 46.2 µM), without a hit: top-dose activity change, negative = growth inhibition, hits mostly inhibitors. actives 12% (n = 420,000). AID 686979; note: potency is the fitted concentration of half-maximal effect; % is set by controls: 0 for no effect and ±100 for the full control effect; nearly all actives have a fitted effect of over 55% in size
#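 Chicken DT40 Tdp1-/- cells complemented with human TDP1, 400 cells/well, exposed to compounds plus 20 nM camptothecin for at least 48 h at 37 C; viability read as ATP content by CellTiter-Glo luminescence.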
# MCF10A rereplic – DNA re-replication induction in MCF 10a cells. Potency, µM (titrated, usually from 46.1 µM), for inactives: at the top dose activity, positive = re-replication, most hits filed as activators. AID 624296. MCF 10A DNA re-replication, Hoechst nuclear intensity, 48 h. actives 2.9% (n = 350,000); note: potency is the fitted concentration of half-maximal effect; % of control where 0% means no effect; nearly all actives have a fitted effect of over 50% in size
# DT40 TDP1 no CPT – qHTS for Inhibitors of human tyrosyl-DNA phosphodiesterase 1 (TDP1): qHTS in cells in absence of CPT; DT40 Tdp1-/- hTDP1 cells, no CPT, ATP luminescence, 48 h; Potency, µM (highest dose often 46.2 µM), for the others: at the highest dose activity change, negative = growth inhibition, most hits filed as inhibitors; actives 15% (n = 420,000); note: potency is the fitted concentration of half-maximal effect; % is set by controls: 0 for no effect and ±100 for the full control effect; nearly all actives have a fitted effect of over 55% in size
#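 No-CPT arm: Tdp1-/-;hTDP1 DT40 cells (400/well) plus compounds, incubated ≥48 hr at 37 °C. Readout CellTiter-Glo luminescence.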
# * hit, by the source's call; ? = inconclusive; nt = no result shown; [ ] = another dose, or the depositor's remark. An excerpt weighted towards active compounds, which were near 19% of everything screened. Unless noted, calls come from the whole dose curve; as a rule, active = well fitted curve in the direction sought with a large enough effect; inconclusive = small, poorly fitted or top-dose-only effect, or another doubt; inactive = no such curve, though single readings can be large; an effect the other way counts as inactive or inconclusive.
SMILES,BCR signal inh,SW480 rerep,IL1B secr inh,DT40 TDP1 CPT,MCF10A rereplic,DT40 TDP1 no CPT
CSc1nc(N)nc2c1ncn2CC(=O)N[C@H](C)c1cccc2ccccc12,?,?,16.9,?,-2.2%,?
CS(=O)(=O)Nc1ccc(-c2cc(/C=C3\SC(N)=NC3=O)c[nH]c2=O)cc1,1.4%,-5.9%,19.2,-12.9%,1.4%,-10.1%
CCC12CCCN3CCC4(C(=C(C(=O)OC)C1)Nc1ccccc14)C32 (stereo unspecified),-8.5%,-7.8%,25.7,16.4µM*,11.7%,16.4µM*
COc1ccc(C2=NN(C(=O)CSc3nc4ccccc4s3)C(c3ccc(OC)cc3)C2)cc1 (stereo unspecified),4.8%,4.0%,0.0,13µM*,8.6%,11.6µM*
CCOc1c(O)ccc(/C=C2\SC(=S)NC2=O)c1[N+](=O)[O-],9.0%,26.2%,-16.3,22.7%,25.9µM*,-4.6%
CCCN(CCC)CCCNC(=O)C1CCC(CNS(=O)(=O)c2ccc(NC(C)=O)cc2)CC1 (stereo unspecified),-17.4%,nt,nt,10.3%,nt,-13.0%
CC(OC(=O)c1cccc(S(=O)(=O)Nc2cccc(C(F)(F)F)c2)c1)C(=O)Nc1ccc2c(c1)OCCO2 (stereo unspecified),?,7.7%,-3.7,-21.7%,?,16.4µM*
NC(c1csc(Nc2ccc(C(=O)NCCCO)cn2)n1)C1CCCCC1 (stereo unspecified),nt,nt,-15.0,-44.3%,nt,?
CCC(Cc1ccccc1)NS(=O)(=O)c1c(C)nc2sccn2c1=O (stereo unspecified),-5.9%,-2.2%,6.3,-9.1%,1.9%,3.1%
COCCCNC(=O)C[C@@H]1C[C@@]2(C(=O)OC)CC(C)(C)CC=C2N(Cc2ccc3c(c2)OCO3)C1=O,nt,nt,-17.9,13.3%,nt,?
O=C(NCc1cccs1)C(=O)NCC(c1ccco1)N1CCN(c2ccc(F)cc2)CC1 (stereo unspecified),-13.2%,8.1%,-5.3,?,5.6%,23.1µM*
CCc1ccc(NC(=S)N(CCN2CCOCC2)Cc2ccccc2F)cc1,-6.8%,0.6%,0.0,-6.1%,2.1%,-7.9%
COC(=O)[C@@H]1C[C@@H](NC(=O)c2ccc(C(F)(F)F)cc2)CN1Cc1cccc(O)c1,nt,nt,nt,-8.2%[9.04 µM],nt,-14.6%
O=C(c1cccc(S(=O)(=O)N2CCOCC2)c1)N1CCCc2ccccc21,10.8%,-3.5%,2.0,-22.9%,1.9%,-12.6%
CCCCNC(=S)N/N=C/C1=CCC2CC1C2(C)C (stereo unspecified),-4.7%,13.4%,14.6,?,?,18.4µM*
CCOc1cc(NC(=S)NCC2CCCO2)c(OCC)cc1NC(=O)CC(C)C (stereo unspecified),-1.7%,-1.2%,29.9,-6.8%,3.0%,-3.8%
Cc1ccc(NC(=O)CSc2nnc3c(n2)[nH]c2ccccc23)cc1,-3.3%,-20.9%,20.2,3.4%,-12.9%,8.4%
COc1ccccc1P(=O)(Cc1ccccc1)c1ccccc1 (stereo unspecified),-2.1%,-5.3%,7.4,-28.0%,0.3%,?
CCC(=O)Nc1cc2c3c(c1)CCC(=O)N3CCC2,-11.5%,-8.7%,10.7,22.2%,1.4%,-21.7%
O=C(Nc1cc2c(cc1Cl)-c1ccc([N+](=O)[O-])cc1C2=NO)C(F)(F)F,nt,0.9%,-65.0*,?,12.1%,23.1µM*
Cc1cc(Br)ccc1NC(=O)CN(C)C(=O)C1=COCCO1,2.9%,-0.1%,3.4,2.2%,6.3%,-17.3%
O=c1[nH]c2ccc(NCc3ccc(-c4ccccc4F)o3)cc2[nH]1,nt,nt,nt,23.1µM*,nt,18.4µM*
N#Cc1c(-c2ccc(F)cc2)cc(-c2cccs2)nc1SCC(=O)O,1.7%,?,8.1,-9.6%,23.1µM*,?
CCCc1nn2c(=O)cc(COC(=O)c3cccc(NC(=O)c4ccc(OCC)cc4)c3)nc2s1,nt,nt,nt,-10.1%,nt,-18.8%
COc1cc(NC(=O)CN2C(=O)c3ccccc3S2(=O)=O)cc(OC)c1,1.7%,-6.0%,14.3,1.8%,3.2%,14.2%
SMILES,BCR signal inh,SW480 rerep,IL1B secr inh,DT40 TDP1 CPT,MCF10A rereplic,DT40 TDP1 no CPT
C=C(C)CNC(=S)N/N=C/c1c(F)cccc1F,?,-4.8%,-14.9,?,-6.4%,16.4µM*
CNCCCCOc1ccccc1-c1ccccc1,?,?,?,25.9µM*,24.6%,?
Cc1ccc(OCC(=O)N/N=C\c2c(C)[nH]n(-c3ccccc3)c2=O)c([N+](=O)[O-])c1,-11.5%,-2.1%,127.0,3.66µM*,6.9%,4.11µM*
CCN1CCN(C(=O)/C=C/c2ccc(C)cc2)CC1,7.7%,-4.6%,-3.1,-8.1%,-0.1%,16.2%
Cc1nn(-c2ccccc2)c2sc(C(=O)NNC(=O)COc3cccc4ccccc34)cc12,-1.0%,?,2.2,?,23.1µM*,?
COc1ccccc1-c1cnc(C(O)c2cccc(C)c2C)[nH]1 (stereo unspecified),nt,nt,21.2,14.6µM*,nt,16.4µM*
CCOC(=O)C1=C(C)Nc2ccccc2N=C1NC(=O)c1cc(C)on1,1.2%,2.0%,0.0,-27.2%,7.0%,-26.3%
O=[N+]([O-])c1ccc(/C=N/NS(=O)(=O)c2ccc(Cl)cc2)o1,0.8%,?,-2.7,9.2µM*,28.4%,16.4µM*
CCC(C)[C@H]1CNC(=S)N1CCC12CC3CC(CC(C3)C1)C2 (stereo partly specified),-0.5%,-8.6%,0.7,16.4µM*,15.3%,14.6µM*
CN1CCN(C(c2ccc(F)cc2)c2ccc3cccnc3c2O)CC1 (stereo unspecified),nt,-4.0%,-8.2,3.5%,3.5%,-6.2%
Cc1ccc(-c2cn3cccc(C)c3n2)cc1,-7.8%,-4.5%,16.9,-20.0%,0.6%,?
Cc1ccc(S(=O)(=O)Cc2cc(F)c([N+](=O)[O-])cc2[N+](=O)[O-])cc1,?,?,-92.4*,3.66µM*,?,2.91µM*
Cn1c(SCC#N)nc2ccccc2c1=O,-15.5%,1.9%,-27.9,18.9%,5.2%,-21.9%
Cc1nnnn1/C(=C\c1ccccc1)C(=O)OCC(=O)Nc1cccc(S(=O)(=O)N(C)C)c1,?,?,0.0,10.3µM*,?,7.31µM*
Cc1ccc(-c2nc3ccc(Br)cn3c2Cc2ccccc2)cc1,nt,nt,0.0,14.6µM*,nt,?
Cn1c(=O)c2c(ncn2CC(=O)N/N=C/C(Br)=C/c2ccccc2)n(C)c1=O,-14.5%,nt,-18.7,2.31µM*,24.3%,3.66µM*
O=C(Nc1ccc(Cl)c(Cl)c1)c1cccc(S(=O)(=O)NCc2cccnc2)c1,?,-6.6%,-82.2*,5.8µM*,?,11.6µM*

# Screening data from PubChem.
